Assay outcomes: PubChem, Broad Institute
U2OS ROS induce – ROS inducers in U2OS cancer cells, primary screen, cell-based, H2DCF-DA fluorescence; 46,000 compounds, 2% hits; U2OS ROS induction; ROS induction (% of piperlongumine), % at 10 µM; in the data active = ROS induction above about 79%, passing the limit was not always enough;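 note: 0% = DMSO vehicle median and 100% = reference compound median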
Starred values were filed as active, the others as inactive. Shown is part of a subset that was picked to be rich in hits.

SMILES | U2OS ROS induce
CCC(Sc1nnnn1-c1ccccc1)C(=O)Nc1sc2c(c1C#N)CCCC2 (stereo unspecified) | 95*
CC(=O)Nc1ccc(C(=O)N(CC#N)CC#N)cc1 | 3
COc1ccc(NC(=O)N(C)C[C@H]2Oc3ccc(NS(=O)(=O)c4ccc(OC)cc4)cc3C(=O)N([C@H](C)CO)C[C@H]2C)cc1 | 2
Cc1ccc(S(=O)(=O)Nc2ccc3c(c2)C(=O)N([C@H](C)CO)C[C@@H](C)[C@@H](CN(C)S(=O)(=O)c2ccccc2)O3)cc1 | 12
CCOC(=O)c1nnn2c1nc(SCc1ccc(F)cc1)c1ccccc12 | 59
FC(F)(F)c1cccc(Nc2ncnc3sc4c(c23)CCC4)c1 | 116*
COCCOC(=O)N1C(=O)[C@@]2(c3ccccc31)[C@H](c1ccc(O)cc1)N1[C@H](c3ccccc3)[C@H](c3ccccc3)OC(=O)[C@H]1[C@@H]2C(N)=O | 1
CCOC(=O)c1ccc(N=C2SC(C(=O)O)CC(=O)N2Cc2cccs2)cc1 (stereo unspecified) | -5
C=CCNC(=O)[C@@H]1[C@H]2C(=O)O[C@H](c3ccccc3)[C@H](c3ccccc3)N2[C@H](c2ccccc2OCCO)[C@@]12C(=O)Nc1ccc(C#CCNC(N)=O)cc12 | 11
COc1ccc(C)cc1NC(=O)CNS(=O)(=O)c1c(C)cc(C)cc1C | -9
C[C@H](CO)N1C[C@H](C)[C@H](CN(C)C(=O)Nc2ccc3c(c2)OCO3)Oc2ccc(NS(=O)(=O)c3ccccc3)cc2CC1=O | -4
CCOC(=O)c1c(NC(=O)CSc2nc(C)c3c(n2)CCCC3)sc2c1CCCC2 | 16
Cc1noc(C)c1NC(=O)Nc1cccc2c1O[C@@H](CN(C)Cc1ccc(Oc3ccccc3)cc1)[C@@H](C)CN([C@@H](C)CO)C2=O | 0
COc1ccc([N+](=O)[O-])cc1NC(=O)c1ccccc1N(C)S(C)(=O)=O | 1
COC(=O)CCCCCCC(=O)N/N=C/c1c(F)c(F)c(F)c(F)c1F | 266*
CCc1ccc2ncc(S(=O)(=O)c3ccccc3)c(N3CCCC3)c2c1 | 22
Cc1nc(NCCc2ccccc2)c2c3c(sc2n1)CCCC3 | 127*
C=CCN1C(=O)[C@]2(O[C@H](CCn3cc(CCO)nn3)[C@@H]([Si](C)(C)c3ccc(OC)cc3)[C@@H]2C)c2ccccc21 | 35
COc1ccc([Si](C)(C)[C@@H]2[C@@H](CCn3cc([C@H](O)c4ccccc4)nn3)O[C@]3(C(=O)N(c4ccccc4)c4ccccc43)[C@H]2C)cc1 | 16
COC(=O)CCCCCCC(=O)N/N=C/c1ccc[nH]1 | 18
C[C@H]1CN([C@@H](C)CO)C(=O)c2cc(NS(=O)(=O)c3ccc(Cl)cc3)ccc2O[C@H]1CN(C)S(=O)(=O)c1ccc(Cl)cc1 | 10
C[C@@H]1CCCCO[C@@H](CN(C)Cc2ccc3c(c2)OCO3)[C@@H](C)CN([C@H](C)CO)C(=O)c2cc(NS(=O)(=O)c3ccccc3)ccc2O1 | 10
Cc1ccc(S(=O)(=O)N(C)C[C@H]2Oc3ccc(NC(=O)Nc4ccc(F)cc4)cc3C(=O)N([C@@H](C)CO)C[C@H]2C)cc1 | 0
COc1ccc(NC(=O)Nc2ccc3c(c2)CC(=O)N([C@@H](C)CO)C[C@H](C)[C@H](CN(C)S(=O)(=O)c2cn(C)cn2)O3)cc1 | -6
C[C@@H]1CN([C@@H](C)CO)C(=O)c2cccc(NC(=O)Nc3ccc(F)cc3)c2O[C@H]1CN(C)Cc1ccc2c(c1)OCO2 | 115*
SMILES | U2OS ROS induce
C[C@@H]1CN([C@@H](C)CO)C(=O)Cc2cc(NC(=O)C3CC3)ccc2O[C@@H]1CN(C)C(=O)Nc1ccc(F)cc1 | 4
C[C@@H]1CN([C@@H](C)CO)C(=O)c2cccc(N(C)C)c2O[C@@H]1CN(C)CC1CC1 | 2
O=C(O)c1cccc(Nc2nc(Nc3ccccc3)nc(N3CCCC3)n2)c1 | 150*
O=C(CSCC(=O)c1ccccc1)c1ccccc1 | -21
C[C@@H]1CCCCO[C@H](CN(C)Cc2ccc3c(c2)OCO3)[C@@H](C)CN([C@H](C)CO)C(=O)c2cc(NS(=O)(=O)c3ccc(Cl)cc3)ccc2O1 | 32
C=CCn1c(=O)c2c(nc3n2CCCN3C2CCCCC2)n(C)c1=O | 12
COc1ccc2nc3c(nc2c1)-c1cccc2cccc-3c12 | 72
c1cc(-c2nc3ccccc3s2)nc(-c2nc3ccccc3s2)c1 | -15
CSc1sc(C(=O)Sc2ccccc2)c2c1S(=O)(=O)N(C)c1ccccc1-2 | 3
C[C@@H]1CN([C@H](C)CO)C(=O)Cc2cc(NS(=O)(=O)c3cn(C)cn3)ccc2O[C@H]1CN(C)Cc1ccccc1 | 1
COc1ccc(S(=O)(=O)N(C)C[C@H]2Oc3ccc(NC(=O)Nc4ccc(F)cc4)cc3CC(=O)N([C@@H](C)CO)C[C@@H]2C)cc1 | -10
O=C(CSc1nc2ccc(C(=O)c3ccccc3)cc2[nH]1)Nc1cccc(Cl)c1 | 12
CC(C)/C(=N/O)c1ccccc1 | 42
COc1ccc(S(=O)(=O)N(C)C[C@@H]2Oc3ccc(NC(=O)Cc4ccccc4)cc3CC(=O)N([C@@H](C)CO)C[C@@H]2C)cc1 | 19
C[C@H]1CN([C@@H](C)CO)C(=O)Cc2cc(NC(=O)Nc3cccc4ccccc34)ccc2O[C@@H]1CN(C)S(=O)(=O)c1cccs1 | 47
C[C@@H]1CN([C@H](C)CO)C(=O)c2cc(NC(=O)Nc3ccccc3)ccc2O[C@H]1CN(C)C(=O)Nc1ccc(C(F)(F)F)cc1 | -8
CCCCn1c2ccccc2c2nnc(SCC(=O)c3ccccc3)nc21 | -6
C[C@@H]1CN([C@H](C)CO)C(=O)CCCn2cc(nn2)CO[C@@H]1CN(C)S(=O)(=O)c1cccs1 | 89*
COCCOC(=O)N1C(=O)[C@@]2(c3cc(C#CC4(O)CCCCCC4)ccc31)[C@H](C(=O)NC[C@H](O)c1ccccc1)[C@H]1C(=O)O[C@H](c3ccccc3)[C@H](c3ccccc3)N1[C@@H]2c1ccccc1OCCO | 141*
COCCOC(=O)N1C(=O)[C@@]2(c3cc(C#CC4(O)CCCCCC4)ccc31)[C@H](c1ccccc1OCCO)N1[C@H](c3ccccc3)[C@H](c3ccccc3)OC(=O)[C@H]1[C@@H]2C(N)=O | 43
C[C@@H]1CN([C@@H](C)CO)C(=O)c2cc(NC(=O)Nc3ccc4c(c3)OCO4)ccc2O[C@@H]1CN(C)C(=O)Nc1ccc(C(F)(F)F)cc1 | 227*
O=S(=O)(NCC(c1ccccc1)n1cc(-c2ccccc2)nn1)c1ccc(Cl)cc1 (stereo unspecified) | 3
C[C@H](CO)N1C[C@H](C)[C@@H](CN(C)Cc2ccc(C(F)(F)F)cc2)Oc2ccc(NC(=O)c3ccncc3)cc2C1=O | 2
Cc1noc(C)c1NC(=O)Nc1ccc2c(c1)CC(=O)N([C@H](C)CO)C[C@H](C)[C@H](CN(C)S(=O)(=O)c1cccs1)O2 | 18
COc1ccc(C(=O)Nc2ccc3nc(SCC(=O)Nc4ccccc4F)sc3c2)cc1OC | -4
O=C(CSc1nnc(-c2ccccc2)n1-c1ccccc1)Nc1cccc(F)c1 | -4
Cc1nn(CC(=O)NC2CCCC2)c2ccccc12 | -8
